Several values for one entry are separate records, joined by “and”; a condition that tells them apart may be missing. Equal entries are not always repeated. Among all 5,500 compounds or so, about 2,000 (36%) were called active. Not shown: some 18% with an inconclusive outcome. Cut-off read from the data, not from the text of the source: active = normalized growth mostly below about 0.91 (no sharp cut-off); inconclusive = no clear call, values can overlap the other calls; inactive = mostly above about 0.92. The list shows a part of the results.
Experiment: chemical genetic growth profiling, strain panel (AID 1159580);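 note: tested at 20 µM; growth read once vehicle control cultures reached saturation at 30 °C; 1 = growth at the plate median or of vehicle wells; lower values mean less growth of the strain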
Conditions: S. cerevisiae deletion strains, growth OD

Measured: normalized growth

CCC1(c2ccccc2)C(=O)NCNC1=O
inactive: locus YAL013W, strain DEP1, hits give low values 1.01 | locus YAL021C, strain ccr4, hits give low values 1 | locus YAL026C, strain drs2, hits give low values 0.991 | locus YAL030W, strain snc1, hits give low values 1.01 | locus YAL040C, strain CLN3, hits give low values 0.982 | locus YBL061C, strain skt5, hits give low values 1.01 | locus YBR009C, strain hhf1, hits give low values 0.997 | locus YBR021W, strain FUR4, hits give low values 1 | locus YBR023C, strain chs3, hits give low values 1.01 | locus YBR171W, strain sec66, hits give low values 0.991 | locus YBR229C, strain ROT2, hits give low values 1 | locus YBR231C, strain swc5, hits give low values 1 | locus YBR279W, strain paf1, hits give low values 1.02 | locus YCL011C, strain gbp2, hits give low values 0.978 | locus YCL016C, strain dcc1, hits give low values 1.01 | locus YCL029C, strain bik1, hits give low values 0.994 | locus YCL061C, strain MRC1 (second series), hits give low values 0.993 | locus YCL061C, strain MRC1, hits give low values 0.988 | locus YCL069W, strain vba3, hits give low values 0.99 | locus YCR088W, strain abp1, hits give low values 0.984 | locus YDL005C, strain med2, hits give low values 1.01 | locus YDL035C, strain GPR1, hits give low values 1.01 | locus YDL040C, strain nat1, hits give low values 1.01 | locus YDL074C, strain BRE1, hits give low values 1.01 | locus YDL101C, strain DUN1, hits give low values 1.01 | locus YDL134C, strain PPH21, hits give low values 0.998 | locus YDL185W, strain tfp1, hits give low values 0.991 | locus YDL192W, strain arf1, hits give low values 0.999 | locus YDR001C, strain nth1, hits give low values 0.987 | locus YDR069C, strain doa4, hits give low values 0.998 | locus YDR101C, strain arx1, hits give low values 1.01 | locus YDR137W, strain rgp1, hits give low values 1.02 | locus YDR150W, strain NUM1, hits give low values 0.992 | locus YDR159W, strain sac3, hits give low values 0.994 | locus YDR162C, strain NBP2, hits give low values 1.01 | locus YDR195W, strain ref2 0.992 | locus YDR297W, strain sur2, hits give low values 1.01 | locus YDR318W, strain mcm21, hits give low values 1 | locus YDR334W, strain swr1, hits give low values 1 | locus YDR335W, strain msn5, hits give low values 1.01 | locus YDR363W, strain ESC2, hits give low values 0.969 | locus YDR388W, hits give low values 0.998 | locus YDR392W, strain spt3, hits give low values 0.958 | locus YDR502C, strain sam2, hits give low values 1 | locus YEL003W, strain gim4, hits give low values 0.975 | locus YEL037C, strain rad23, hits give low values 0.98 | locus YEL061C, strain CIN8 (second series), hits give low values 0.982 | locus YEL061C, strain CIN8, hits give low values 1 | locus YER002W, strain NOP16, hits give low values 0.988 | locus YER015W, strain faa2, hits give low values 0.99 | locus YER016W, strain bim1, hits give low values 1 | locus YER110C, hits give low values 1 | locus YER111C, strain swi4, hits give low values 0.99 | locus YER155C, strain BEM2 (second series), hits give low values 0.951 | locus YER155C, strain BEM2, hits give low values 0.998 | locus YER167W, strain BCK2, hits give low values 1 | locus YFR010W, strain ubp6, hits give low values 1 | locus YGL078C, strain dbp3, hits give low values 0.992 | locus YGL086W, strain mad1, hits give low values 1 | locus YGL167C, strain pmr1, hits give low values 1.01 | locus YGL173C, strain kem1, hits give low values 1 | locus YGL227W, strain vid30, hits give low values 0.98 | locus YGL240W, strain doc1, hits give low values 0.997 | locus YGL248W, strain PDE1, hits give low values 1 | locus YGL253W, strain hxk2, hits give low values 1 | locus YGR078C, strain PAC10, hits give low values 1.01 | locus YGR135W, strain pre9, hits give low values 0.995 | locus YGR252W, strain gcn5, hits give low values 0.987 | locus YHR013C, strain ard1, hits give low values 1.01 | locus YHR027C, strain rpn1, hits give low values 1.01 | locus YHR030C, strain SLT2, hits give low values 1 and 1.02 | locus YHR079C, strain IRE1 (second series), hits give low values 0.995 | locus YHR079C, strain IRE1, hits give low values 0.993 | locus YHR094C, strain hxt1, hits give low values 0.995 | locus YHR129C, strain ARP1, hits give low values 1.01 | locus YHR142W, strain chs7, hits give low values 1 | locus YHR200W, strain rpn10, hits give low values 0.995 | locus YIL066C, strain RNR3, hits give low values 1.01 | locus YIL073C, strain SPO22, hits give low values 1 | locus YIL125W, strain kgd1, hits give low values 1 | locus YIR030C, strain dcg1, hits give low values 0.997 | locus YJL092W, strain hpr5, hits give low values 0.975 | locus YJL095W, strain BCK1 (second series), hits give low values 1.01 | locus YJL095W, strain BCK1, hits give low values 1.01 and 1.02 | locus YJL115W, strain asf1, hits give low values 0.988 | locus YJL129C, strain trk1, hits give low values 0.967 | locus YJL134W, strain LCB3, hits give low values 1.01 | locus YJL154C, strain vps35, hits give low values 0.976 | locus YJL164C, strain tpk1, hits give low values 1 | locus YJL166W, strain qcr8, hits give low values 1.04 | locus YJL168C, strain set2, hits give low values 0.996 | locus YJL187C, strain SWE1 (second series), hits give low values 1.01 | locus YJL187C, strain SWE1, hits give low values 1.02 | locus YJR043C, strain POL32, hits give low values 1 | locus YJR066W, strain TOR1, hits give low values 0.967
